Compound activity from PubChem BioAssay.
Rab9 prom act – activators of Rab9 promoter; 2.8% of 320,000 active; Huh7 Rab9 promoter-luciferase reporter, luminescence, 24 h; Potency, µM (titrated, usually from 9.22 µM), inactives show at the top dose activation, negative = inhibition, hits mostly activators; also: % of control where 0% means no effect; nearly all actives have a fitted effect of over 60% in size
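Huh7 reporter line, Rab9 promoter upstream of luciferase. Compound exposure 24 h at 37 °C in reduced-serum medium with 10% FBS. Read-out: luminescence.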
SMN2 splice up – increases expression of the SMN2 splice variant; HEK293 SMN2-luciferase splicing reporter, luminescence, 30-36 h; Potency, µM (titrated, usually from 46.1 µM), for inactives: at the top dose activity change, positive = activation, usual class: activators; 2.8% of 210,000 active; AID 1458; also: % of control where 0% means no effect; nearly all actives have a fitted effect of over 55% in size
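qHTS luciferase splicing reporter: luminescence rises when SMN2 exon 7 is included in transfected HEK293 cells. Compound exposure lasted 30-36 h at 37C, with 4.5 mM final sodium butyrate as control, followed by a ONE-Glo read.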
FLuc modulator – counter-screen for miR-21 project: firefly luciferase inhibitors or activators; Potency, µM (series often up to 57.5 µM), for inactives: at the top dose activity change, negative = inhibition, usual class: inhibitors; purified FLuc, Km substrates, luminescence inhibition; P08659; AID 588342; 6.9% of 360,000 active;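 also: plate controls were vehicle for no effect and reference inhibitor for full effect; nearly all actives have a fitted effect of over 55% in size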
Target sequence (P08659 whole entry, looked up): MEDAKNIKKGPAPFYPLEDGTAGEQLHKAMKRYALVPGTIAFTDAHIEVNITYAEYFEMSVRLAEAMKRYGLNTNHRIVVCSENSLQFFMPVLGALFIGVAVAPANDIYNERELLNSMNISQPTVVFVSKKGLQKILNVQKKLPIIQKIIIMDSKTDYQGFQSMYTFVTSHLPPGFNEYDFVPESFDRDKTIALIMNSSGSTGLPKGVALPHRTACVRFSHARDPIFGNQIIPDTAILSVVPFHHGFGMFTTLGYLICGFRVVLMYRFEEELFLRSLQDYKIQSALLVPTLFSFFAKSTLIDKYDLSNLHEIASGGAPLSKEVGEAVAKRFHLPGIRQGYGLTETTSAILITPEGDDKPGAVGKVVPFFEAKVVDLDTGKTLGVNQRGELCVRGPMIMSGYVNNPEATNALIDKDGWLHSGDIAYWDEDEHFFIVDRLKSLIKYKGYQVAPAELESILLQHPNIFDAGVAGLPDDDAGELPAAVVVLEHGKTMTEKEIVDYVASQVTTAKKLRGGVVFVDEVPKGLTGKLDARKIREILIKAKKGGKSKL
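Biochemical qHTS of compounds, final roughly 60 µM downward over six points, against 10 nM purified firefly luciferase using Km concentrations of substrates (10 uM D-luciferin, 10 uM ATP) in Tris acetate pH 7.5 buffer; luminescence output.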
NPC1 prom act – activates the NPC1 promoter; Huh7 NPC1 promoter luciferase reporter, 24 h; 2.4% of 320,000 active; Potency, µM (top dose mostly 9.22 µM), without a hit: top-dose activation, usual class: activators; also: % of control where 0% means no effect; nearly all actives have a fitted effect of over 60% in size
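Huh7 cells stably carrying NPC1 promoter–luciferase, plated in Opti-MEM with 10% FBS for 2 h, were exposed to compound in DMSO for 24 h at 37 °C; luciferase reagent was added for 10 min and luminescence read.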
ELG1 DNA repair – ELG1-dependent DNA repair inhibition | Potency, µM (doses to about 46.1 µM), for the others: top-dose activity change, negative = inhibition, most hits filed as inhibitors | HEK293T ELG1-luciferase reporter, luminescence, 16 h; DNA damage induced by 5-fluorouridine | AID 504467 | 2.3% of 330,000 active; also: % is scaled to controls: 0 for no effect and ±100 for the full control effect; nearly all actives have a fitted effect of over 55% in size
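Quantitative HTS, concentration-response format. 2,000 cells/well co-treated with 5-fluorouridine and compound, 16 hr in 5% CO2 at 37 °C; ONE-Glo luminescence read after 30 min.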
ELG1 genotox – genotoxicity induction in ELG1-luciferase HEK293T cells; HEK293T ELG1-luciferase reporter, luminescence, 16 h; Potency, µM (highest dose often 46 µM), inactives show at the top dose activity change, positive = activation, actives largely listed as activators; 1.3% of 330,000 active; also: % of control where 0% means no effect; nearly all actives have a fitted effect of over 60% in size
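Reporter readout depends on ELG1 protein level, which increases with genetic stress. After 16 hr compound exposure at 37 °C, luciferase activity was quantified using ONE-Glo.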
* hit, by the source's call; u = inconclusive; x = no result shown; [ ] = another dose, or the depositor's remark. The list is not random: actives were taken first. Their share in the collection is about 9.2%. Calls follow the shape of the dose curve; as a rule, active = well fitted curve in the direction sought with a large enough effect; inconclusive = small, poorly fitted or top-dose-only effect, or another doubt; inactive = no such curve, though single readings can be large; an effect the other way counts as inactive or inconclusive. Potency is read from the fitted curve at half-maximal effect.

SMILES	Rab9 prom act	SMN2 splice up	FLuc modulator	NPC1 prom act	ELG1 DNA repair	ELG1 genotox
CCc1c(C)sc(NC(=O)c2cc(C)on2)c1C#N	u	26%	12µM*	u	u	u
Clc1nc(-c2cccnc2)nc2scc(-c3ccccc3)c12	28%	15%	12µM*	u	u	u
CCc1nc2sc3c(N4CCC(C)CC4)ncnc3c2c2c1CCCC2	x	-11%	-5%	x	x	x
O=C(CCS(=O)(=O)c1ccc(Cl)cc1)Nc1nc(-c2cccnc2)cs1	u	x	5%	16%	u	x
O=C(CNC(=O)c1cccs1)OCc1ccc(Br)cc1	4%	x	2%	1%	2%	-3%
COC(=O)[C@H](Cc1ccccc1)NC(=O)O[C@@H]1C(=O)c2cc(OC)ccc2O[C@H]1c1ccc(OC)c(Br)c1	-3%	1%	-9%	0%	2.9µM*	1%
COc1ccc(/C=N/Nc2nn3cnnc3c3ccccc23)cc1	5%	x	u	5%	u	-15%
O=C(CCC1CCCC1)NNC(=O)c1cc2ccccc2cc1O	-2%	x	-1%	1%	7%	-5%
Cc1ccc(C)c(N2CCN(CCCNC(=O)C3COc4ccccc4C3)CC2)c1 (centres undefined)	x	x	-5%	x	x	x
O=C(NNC(=O)C1[C@H]2CCCC[C@@H]12)Nc1cccc2ccccc12 (some centres undefined)	-2%	x	-16%	7%	26µM*	-10%
COc1ccc(-c2csc(NNC3=NCCCCC3)n2)cc1	15%	-2%	u	0%	u	-1%
COc1cc(-c2nc3ccccn3c2/N=C/c2cccc(OC)c2O)ccc1O	16%	13%	-15%	0%	-5%	-4%
CCOc1cc(C2C(C#N)=C(N)Oc3n[nH]c(C)c32)ccc1OCCN1CCOCC1 (centres undefined)	22%	42%	5%[2.3 µM]	4µM*	28%	6%
CC(C)NC(=O)N1CC[C@@]2(CCCN(S(C)(=O)=O)C2)C1	x	-3%	x	x	x	x
CCCc1ccc(-c2cc(C(=O)NC3=NCCS3)c3ccccc3n2)cc1	4.5µM*	x	0.34µM*	1.1µM*	u	u
CS(=O)(=O)Nc1ccc(OCc2ccccc2)cc1	u	u	13µM*	u	u	15µM*
CC(C)c1ccccc1NC(=O)COC(=O)c1c2c(nc3ccccc13)CCN(Cc1ccccc1)C2	-3%	-31%	-12%	-2%	12µM*	-19%
Fc1ccc(/C=C\c2nccc3c2[nH]c2ccccc23)cc1	18%	16%	5.4µM*	20%	-7%	9%
Cc1c(/C(O)=C2/C(=O)C(=O)N(CCN(C)C)C2c2ccc(C(C)C)cc2)cnn1-c1ccccc1 (centres undefined)	0%	x	1%	-4%	4%	0%
O=C(CSc1nnnn1-c1ccc(F)cc1)NCc1cccs1	-1%	-3%	-3%	1%	-2%	0%
CCOC(=O)CSc1nc(N2CCOCC2)c2c(c1C#N)CC(C)(C)OC2	-10%	x	0%	-3%	2.1µM*	-7%
Cc1ccccc1OCC(=O)N/N=C/c1cn(Cc2ccccc2)c2ccccc12	0%	-17%	-1%	0%	7%	1%
Cc1ccsc1C(=O)OCc1csc(-c2ccccc2)n1	4µM*	16µM*	0.6µM*	u	u	7.3µM*
Cc1ccc(OC(=O)c2cccc(S(=O)(=O)N3CCCC3)c2)c(-n2nc3ccccc3n2)c1	4µM*	11µM*	u	3.5µM*	u	u
Cc1ncc(CO)c2c1Oc1nc(-c3ccccc3F)nc(SCC(=O)N(C)c3ccccc3)c1C2	0%	x	2%	-2%	2.9µM*	-8%
COc1ccc(Cn2ccn(Cc3cccc(Cl)c3)c(=O)c2=O)cc1	x	x	-1%	x	x	x
Cc1cc(NC(=O)NC(=O)c2cccc(OC(F)(F)C(F)F)c2)n[nH]1	2.2µM*	5.6µM*	-16%	2.5µM*	u	u
CCOC(=O)c1oc2c(c1C)/C(=N/O)CCC2	26%	22µM*	u	u	u	u
COCCCNC(=S)Nc1ccc(N2CCCCC2)cc1	13%	16%	-6%	11%	10%	4%
